This is a sample that favours compounds with a hit; in the whole collection about 19% have one here.
HT1080 IDH1KD tx: kills HT-1080 cells with IDH1 knockdown | HT-1080 IDH1 knockdown viability, ATP luminescence, 48 h | Potency, µM (highest dose often 46.1 µM), for the others: at the top dose activity, negative = toxicity, most hits filed as cytotoxic | 360,000 tested, 2% active | AID 686971;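 further: potency means the concentration at half of the fitted maximal effect; 0% = DMSO wells and -100% = cell-free medium wells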
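Using the IDH1-knockdown HT-1080 line run in the same batch and compound series as the NT line, viability after 48 h at 37 °C was determined by CellTiter-Glo luminescence and expressed as % activity.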
HT1080NT lethal: kills 2HG-producing HT-1080-NT fibrosarcoma cells | HT-1080-NT fibrosarcoma viability, CellTiter-Glo ATP luminescence, 48 h | Potency, µM (series often up to 46.1 µM), for inactives: at the top dose activity, negative = less viability, usual class: cytotoxic | 360,000 tested, 1.6% active | AID 686970;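 further: NT is the 2HG producing partner of a matched IDH1 knockdown line; potency means the concentration at half of the fitted maximal effect; 0% = DMSO-treated cells and -100% = media-only wells without cells; nearly all actives have a fitted effect of over 55% in size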
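750 cells/well, RPMI + 5% FBS; 2 h settle, compound pin-transfer, 48 h at 37 degrees C. CellTiter-Glo 10 min RT, luminescence. Normalized to DMSO and media-only wells.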
TDP1 cell noCPT: qHTS for Inhibitors of human tyrosyl-DNA phosphodiesterase 1 (TDP1): qHTS in cells in absence of CPT; DT40 Tdp1-/- hTDP1 cells, no CPT, ATP luminescence, 48 h; Potency, µM (top dose mostly 46.2 µM), inactives show top-dose activity change, negative = growth inhibition, most hits filed as inhibitors; 420,000 tested, 15% active; AID 686978, 2013; further: potency means the concentration at half of the fitted maximal effect; nearly all actives have a fitted effect of over 55% in size
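Chicken DT40 Tdp1-/- cells stably complemented with human TDP1 were seeded at 400 cells/well with DMSO in place of 20 nM camptothecin. After compound pinning, cells grew at least 48 hr at 37 °C; viability read by CellTiter-Glo luminescence.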
IL-1B inflam inh: inhibitors of inflammasome signaling (IL-1 beta secretion); THP-1 LPS/ATP IL-1B secretion, AlphaLISA, 16 h; stronger effect = lower value; 360,000 tested, 4.7% active; activity change, % at 57.5 µM; in the data active means activity change below about -50%; inconclusive means mostly about -30% to -49%
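THP-1 cells pretreated 1 hr with compounds (up to 57.5 uM final), then stimulated with LPS (250 ng/mL final) plus ATP (1.25 mM final); secreted IL-1B measured by AlphaLISA after 16 hr, decreased signal indicating inhibition.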
DT40 TDP1 CPT: growth inhibition of DT40 Tdp1-/-;hTDP1 cells with camptothecin (screen for TDP1 inhibitors); chicken DT40 Tdp1-/-;hTDP1 cells + 20 nM CPT, ATP luminescence, 48 h; 420,000 tested, 12% active; Potency, µM (titrated, usually from 46.2 µM), inactives show at the top dose activity change, negative = growth inhibition, hits mostly inhibitors; further: potency means the concentration at half of the fitted maximal effect; nearly all actives have a fitted effect of over 55% in size
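Chicken DT40 Tdp1-/- cells stably complemented with human TDP1 were seeded at 400 cells/well in medium containing 20 nM camptothecin, exposed to pin-transferred compounds, and grown at 37 °C for at least 48 hr. Viability was read as ATP luminescence.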
* = called active by the depositor. Unless noted, the call rests on the fitted dose curve; in most records, active means well fitted curve in the direction sought with a large enough effect; inconclusive means small, poorly fitted or top-dose-only effect, or another doubt; inactive means no such curve, though single readings can be large; an effect the other way counts as inactive or inconclusive. Unless noted, on the % scale 0 is the no-effect control and ±100 the full control effect.

How did Cc1c(Cl)cccc1NC(=O)Cn1cnc(S(=O)(=O)N2CCCC2)c1 do in these assays?
HT1080 IDH1KD tx: -1%; HT1080NT lethal: -1%; TDP1 cell noCPT: -4%; IL-1B inflam inh: -9; DT40 TDP1 CPT: -9%

How did S=C(NCCc1ccccc1)N1CCn2cccc2C1c1cccnc1 (configuration not stated) do in these assays?
HT1080 IDH1KD tx: 0%; HT1080NT lethal: -19%; TDP1 cell noCPT: inconclusive; IL-1B inflam inh: -66*; DT40 TDP1 CPT: inconclusive

Results for O=C(c1cc2cc(F)ccc2[nH]1)N1CCCC(Nc2ccc(F)cc2)C1 (configuration not stated) ?
HT1080 IDH1KD tx: inconclusive; HT1080NT lethal: -28%; TDP1 cell noCPT: inconclusive; IL-1B inflam inh: 1; DT40 TDP1 CPT: 15µM*

Results for Cc1cccc(-n2ncc3c(=O)[nH]c(SCC(=O)N4CC(=O)Nc5ccccc54)nc32)c1 ?
HT1080 IDH1KD tx: 7%; HT1080NT lethal: 1%; TDP1 cell noCPT: 16µM*; IL-1B inflam inh: 47; DT40 TDP1 CPT: inconclusive

How did Cc1ccc(NC(=O)C(Cc2c[nH]c3ccccc23)NC(=O)OCC(C)C)cc1 (configuration not stated) do in these assays?
TDP1 cell noCPT: 23µM*; DT40 TDP1 CPT: 18µM*

How did O=c1[nH]c(-c2ccccn2)cc2ccccc12 do in these assays?
HT1080 IDH1KD tx: -27%; HT1080NT lethal: -10%; TDP1 cell noCPT: -21%; IL-1B inflam inh: -56*; DT40 TDP1 CPT: -28%

What do the screens show for `CN(Cc1ccc(F)cc1)C(=O)c1cccc(S(=O)(=O)N2CCN(c3ccccc3)CC2)c1`?
HT1080 IDH1KD tx: -16%; HT1080NT lethal: -2%; TDP1 cell noCPT: 23µM*; IL-1B inflam inh: -27; DT40 TDP1 CPT: inconclusive

How did COc1cc(C(=O)Nc2cccc(-c3nc4ccccc4o3)c2C)cc(OC)c1OC do in these assays?
HT1080 IDH1KD tx: 3%; HT1080NT lethal: 2%; TDP1 cell noCPT: -12%; IL-1B inflam inh: 14; DT40 TDP1 CPT: -1%

Results for Cc1ccc(S(=O)(=O)N2C[C@H]3[C@H]4C(=O)N(C)C(=O)[C@H]4CC(=O)[C@H]3[C@@H]2c2ccccc2Cl)cc1 ?
HT1080 IDH1KD tx: 5%; HT1080NT lethal: 13%; TDP1 cell noCPT: -20%; IL-1B inflam inh: 7; DT40 TDP1 CPT: -1%

What do the screens show for `C=CCN1C(=O)[C@@H]2Cc3c([nH]c4ccccc34)C(c3cc(OC)c(OC)c(OC)c3)N2C1=S` (some centres not stated)?
HT1080 IDH1KD tx: inconclusive; HT1080NT lethal: inconclusive; TDP1 cell noCPT: inconclusive; IL-1B inflam inh: -17; DT40 TDP1 CPT: inconclusive

What do the screens show for `CCCCn1nnnc1C(c1ccccc1)N1CCN(CCN2CCOCC2)CC1` (configuration not stated)?
HT1080 IDH1KD tx: 10%; HT1080NT lethal: -10%; TDP1 cell noCPT: -14%; IL-1B inflam inh: 42; DT40 TDP1 CPT: 2%

Results for O=C(Nc1cccc(Cl)c1Cl)c1cc(S(=O)(=O)N2CCC3(CC2)OCCO3)ccc1F ?
TDP1 cell noCPT: 23µM*; DT40 TDP1 CPT: inconclusive

Results for Cc1cc(C)cc(N(C(=O)c2ccc(Br)o2)C2C=CS(=O)(=O)C2)c1 (configuration not stated) ?
HT1080 IDH1KD tx: 6%; HT1080NT lethal: 18%; TDP1 cell noCPT: inconclusive; IL-1B inflam inh: -9; DT40 TDP1 CPT: -1%

How did COc1cc2c(cc1OC)CN(C(=O)CCOc1ccccc1C)CC2 do in these assays?
HT1080 IDH1KD tx: inconclusive; HT1080NT lethal: inconclusive; TDP1 cell noCPT: 21µM*; IL-1B inflam inh: 37; DT40 TDP1 CPT: inconclusive

Results for COc1ccc(NC(=O)CCS(=O)(=O)c2ccc3c(c2)CCN3C(C)=O)cc1 ?
HT1080 IDH1KD tx: 2%; HT1080NT lethal: 0%; TDP1 cell noCPT: 0%; IL-1B inflam inh: 0; DT40 TDP1 CPT: -1%

How did O=S(=O)(Nc1ccon1)c1ccc(Br)s1 do in these assays?
HT1080 IDH1KD tx: 15%; HT1080NT lethal: 19%; TDP1 cell noCPT: -1%; IL-1B inflam inh: -5; DT40 TDP1 CPT: -3%

Bioassay records deposited in PubChem BioAssay by National Center for Advancing Translational Sciences (NCATS).
